This is one part of a sample in which hits are shown more often than they occur.
Dicer inh: human Dicer pre-microRNA cleavage inhibition; Q9UPY3; cat-ELCCA pre-miR-21 Dicer processing, chemiluminescence; hits give high values; z-score at 25 µM; 47,000 compounds, 6% hits; in the data active = z-score above about 3, passing the limit was not always enough;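 also: plate controls were vehicle for no effect and no enzyme for full effect; higher signal means more uncleaved substrate so more Dicer inhibition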
An asterisk follows results filed as active.

SMILES	Dicer inh
COc1ccccc1CN1CCN(Cc2c[nH]c3ccccc23)CC1	2
Cc1nn(C(=O)c2ccc(Cl)cc2)c(C)c1Sc1nnnn1-c1ccccc1	-1.9
Nc1ccc(Cl)cc1C(=O)NCc1cccs1	21*
COCCOC(=O)C1=C(C)N=C2SCCC(=O)N2C1c1ccc(F)cc1 (centres undefined)	-0.5
Cn1c(=O)c2c(nc(N/N=C/c3ccccc3)n2Cc2ccccc2)n(C)c1=O	1.2
Cc1cc(NC(=O)c2ccc3c(c2)OCO3)no1	20
COc1ccc(C2Nc3ccccc3-c3cc(C)nn32)cc1 (centres undefined)	1.8
COC(=O)c1csc(S(=O)(=O)N2CCCC2)c1OC	-1.9
Cc1ccc(C)c(Nc2n[nH]c(=S)s2)c1	4.6*
Cc1cccc(-c2nc(-c3ccc(N4CCN(c5ccc(C(F)(F)F)cn5)CC4)nc3)no2)c1	-0.95
O=C(Nc1ccccc1)N1c2ccccc2CCc2ccccc21	0.06
CC(=O)Cn1nc2n(c1=O)-c1ccccc1SC2	-0.18
CCOC(=O)/C(C#N)=C1/C(=O)Nc2ccc(Br)cc21	-4.9
Cc1nc(-c2ccc(S(=O)(=O)N3CCN(c4nc(-c5ccccc5)ns4)CC3)s2)cs1	-0.42
Cc1ccc(-c2nc(=O)c3ccccc3o2)cc1	1.6
CCN(CC)c1ccc(C2C(C#N)=C(C)NC3=C2C(=O)CC(C)(C)C3)cc1 (centres undefined)	-0.42
NC(=S)Nc1ccccc1C(F)(F)F	-0.1
COC(=O)c1sccc1N/C=C(\C#N)S(=O)(=O)c1cccs1	19*
CN1CCN(CCCN2c3ccccc3Sc3ccc(S(=O)(=O)N(C)C)cc32)CC1	6*
CCOC(=O)c1c(C)oc2ccc(NS(=O)(=O)c3cccc4cccnc34)cc12	-1.6
CCn1nc(C)cc1/C(N)=N/OC(=O)c1cc(Cl)cc(Cl)c1	-0.69
CC(C)(C)C1CCC(OC(=O)Cn2cnc([N+](=O)[O-])n2)CC1 (centres undefined)	3.1*
COc1ccc(Br)cc1C1CC(=O)c2c(ccc3ccccc23)N1 (centres undefined)	3.3*
CCCCOC(=O)C1=C(C)NC2=C(C(=O)CCC2)C1c1ccc(OC)c(OC)c1 (centres undefined)	-0.48
COc1ccc(-c2cc(=O)c3ccc(O)cc3o2)cc1	0.66
SMILES	Dicer inh
COC(=O)c1scc(NS(=O)(=O)c2ccc(Cl)cc2Cl)c1C(=O)OC	0
COC(=O)CC1(C(=O)OC)Oc2ccc(Cl)cc2C(=O)N1c1ccc(F)cc1F (centres undefined)	0.07
O=C(CSc1nc(-c2ccccc2)cn1-c1ccccc1)NC(=O)Nc1ccccc1	3.4*
CCOC(=O)C1CC(=O)C(C(=O)OCC)CC1=O (centres undefined)	-0.45
CC(=O)Nc1cc([N+](=O)[O-])ccc1-n1cc(C)c(C(F)(F)F)n1	0.21
CC(C)(C)c1ccc(NC(=O)N2CCCc3ccccc32)cc1	-0.42
c1cc(CN2CCN(Cc3ccncc3)CC2)ccn1	11
Cc1ccc(S(=O)(=O)NNC(=S)Nc2ccccc2)cc1	0.06
CCCCOCC1CC2(CC(C)(c3csc(N)n3)OC2=O)C(=O)O1 (centres undefined)	-0.37
CSc1nnc2c(n1)OC(c1ccc(Br)cc1)N(C(C)=O)c1ccccc1-2 (centres undefined)	-1.5
CCCc1cnc(N2CCN(c3ncnc4scc(-c5ccccc5)c34)CC2)nc1	-1.7
Cc1nn(Cc2nnc(SCC(=O)Nc3ccc(Cl)cc3Cl)o2)c(C)c1Br	-1.1
Nc1cc(=O)[nH]c(=O)n1-c1ccc(F)cc1F	0.39
Cn1ncc(C(=O)O/N=C(\N)c2cc(C(F)(F)F)cc(C(F)(F)F)c2)c1-n1cccc1	-1.2
N#Cc1c(NC(=O)c2ccc(S(=O)(=O)N3CCOCC3)cc2)sc2c1CCCC2	1.4
Cn1c(C(F)(F)F)nnc1S(=O)(=O)Cc1ccc(-c2csnn2)cc1	0.14
CCOC(=O)CC(=O)CSc1nc(-c2cccs2)cc(-c2ccc(Cl)cc2)c1C#N	2.1
c1ccc(Cn2c(NCc3ccco3)nc3ccccc32)cc1	3.7*
c1coc(CNc2nc3ccccc3n2CCN2CCCCC2)c1	6.1*
O=C1CC(NC2CCN(S(=O)(=O)c3ccc(Cl)cc3)CC2)C(=O)N1c1ccc(F)cc1 (centres undefined)	1.9
C=C(NCc1ccncc1)c1ccc(Cl)cc1	-0.32
CCOC(=O)c1sc(S(C)(=O)=O)c2c1CCCC2O (centres undefined)	-0.48
CN(CCc1ccccn1)C(=O)Nc1ccccc1	41
CCOC(=O)c1c(NC(=O)c2nc3n(n2)C(C(F)F)CC(C)N3)sc2c1CCC(C)C2 (centres undefined)	0.86
COc1ccc(C2Oc3ccccc3C3CC(c4ccccc4O)=NN32)cc1O (centres undefined)	1.6
C=C(C)Cn1c(CO)nc2ccccc21	1.5

Bioassay records: PubChem BioAssay, Center for Chemical Genomics, University of Michigan
